Measurements reported in PubChem BioAssay AID1903 (Southern Research Specialized Biocontainment Screening …, 2009).
Hit rate of the full screen: of about 310,000 compounds, about 1,200 (0.39%) were called active. How the calls were made is not given here. Only a sample is shown. Potency and affinity values are given separately.

What follows are molecules tested against Large T antigen (Simian virus 40) (UniProt P03070) (assay: TAg ATPase/helicase activity blockers – biochemical (AID 1903)). Conditions: SV40 large T antigen ATPase/helicase inhibition assay; at 20 µM; hits give high values.
Large T antigen (Simian virus 40), sequence (P03070 whole entry, looked up): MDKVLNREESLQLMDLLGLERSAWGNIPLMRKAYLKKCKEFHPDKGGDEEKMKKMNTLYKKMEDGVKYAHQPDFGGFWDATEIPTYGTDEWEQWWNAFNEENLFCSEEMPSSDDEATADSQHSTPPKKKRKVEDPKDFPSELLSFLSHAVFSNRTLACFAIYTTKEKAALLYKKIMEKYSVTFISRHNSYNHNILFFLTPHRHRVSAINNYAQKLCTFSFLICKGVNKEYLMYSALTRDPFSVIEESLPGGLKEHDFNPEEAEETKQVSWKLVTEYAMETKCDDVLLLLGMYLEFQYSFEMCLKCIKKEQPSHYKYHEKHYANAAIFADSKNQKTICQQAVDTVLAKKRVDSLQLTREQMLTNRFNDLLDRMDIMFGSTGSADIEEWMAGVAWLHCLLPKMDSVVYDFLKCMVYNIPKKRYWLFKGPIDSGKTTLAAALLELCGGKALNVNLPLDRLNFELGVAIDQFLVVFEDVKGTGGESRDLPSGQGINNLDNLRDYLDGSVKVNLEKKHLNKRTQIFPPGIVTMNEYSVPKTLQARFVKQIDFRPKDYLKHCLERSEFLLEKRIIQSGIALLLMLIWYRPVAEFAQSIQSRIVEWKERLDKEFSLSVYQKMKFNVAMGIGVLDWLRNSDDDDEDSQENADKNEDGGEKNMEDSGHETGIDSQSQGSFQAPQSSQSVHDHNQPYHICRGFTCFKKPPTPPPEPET
For CCCOc1ccc(-c2nc(C#N)c(NCC3CCCO3)o2)cc1 (stereo unspecified), the inhibition was 3.05% (inactive).
With O=C(CSc1nc2ccccc2s1)NCCCN1CCOCC1 the inhibition was -10.3% (inactive).
For COc1ccc(CCC(=O)NC2=NCCS2)cc1OC, the inhibition was 13.6% (inactive).
O=C(Nc1ccc2c(c1)OCCO2)c1ccco1 was tested, and the inhibition was 30.4% (inactive).
CCOC(=O)CSc1nc2sc3c(c2c(=O)n1C1CCCCC1)CCN(C)C3 was tested, and the inhibition was 24.2% (inactive).
For CCC(NC(=O)c1cc(COc2ccc(Cl)cc2OC)on1)c1ccncc1 (stereo unspecified), the inhibition was 7.95% (inactive).
With CCn1c(CC(=O)Nc2ccc(C)c(Cl)c2)nnc1SCc1ccc(Cl)c(Cl)c1 the inhibition was 2.82% (inactive).
For O=[N+]([O-])c1ccc(Cl)c2c1C1C=CCC1C(c1ccccn1)N2 (stereo unspecified), the inhibition was 21.7% (inactive).
For CC(C)C1Nc2c(O)cc(Cl)c([N+](=O)[O-])c2C2C=CCC21 (stereo unspecified), the inhibition was 21.4% (inactive).
Cc1ccc(CNC(=O)CCC2CCCN(C(=O)c3ccc4c(c3)OCO4)C2)o1 (stereo unspecified) was tested, and the inhibition was 12.7% (inactive).
For N#Cc1cnc(Nc2ccc(F)cc2)nc1N, the inhibition was 7.13% (inactive).
In the case of CNc1nc(Nc2ccc(Br)cc2)nc(N)c1[N+](=O)[O-], the inhibition was 9.77% (inactive).
In the case of C[C@H](CCC(=O)O)[C@H]1CC[C@H]2[C@@H]3[C@H](O)C[C@@H]4C[C@H](O)CC[C@]4(C)[C@H]3CC[C@]12C, the inhibition was 19.2% (inactive).
In the case of C[C@H](CCC(=O)O)[C@H]1CC[C@H]2[C@@H]3CC[C@@H]4C[C@H](O)CC[C@]4(C)[C@H]3C[C@H](O)[C@]12C, the inhibition was 12.7% (inactive).
In the case of Cc1nsc2nc3c(F)c(F)c(F)c(F)c3cc12, the inhibition was 16.9% (inactive).
In the case of Cc1c(/C=N/NC(N)=O)c2ccccn2c1C(=O)c1ccncc1, the inhibition was 15% (inactive).
With COc1cc(/C=C/C(=O)OCC(=O)Nc2ccc(S(=O)(=O)N3CCCC3)cc2)ccc1O the inhibition was 24.6% (inactive).
CCCCOc1ccc(/C=C/C(=O)OCC(=O)N2CC(=O)Nc3ccccc32)cc1OCC was tested, and the inhibition was 14.1% (inactive).
In the case of COc1ccc(/C=C/C(=O)OCC(=O)N2CC(=O)Nc3ccccc32)cc1, the inhibition was 1.89% (inactive).
For COc1ccc(/C=C/C(=O)OCC(=O)Nc2ccc(S(N)(=O)=O)cc2)cc1OC, the inhibition was 5.77% (inactive).
Cc1cc(C(=O)NCCC(c2ccccc2)c2ccccc2)c(C)o1 was tested, and the inhibition was 8.32% (inactive).
With CC1(C)Cc2cccc(Oc3cc(NN4CCCCC4)c([N+](=O)[O-])cc3[N+](=O)[O-])c2O1 the inhibition was 1.3% (inactive).
In the case of Cc1nn(C(C)C(=O)NCC2CCCO2)c(=O)c2cc3occc3n12 (stereo unspecified), the inhibition was -0.26% (inactive).
For CN(C)c1ccc(/C=N/NC(=O)CSc2ccccn2)cc1, the inhibition was 25.6% (inactive).
For COc1cc(/C=N/NC(=O)CSc2ccccn2)ccc1OC(C)C, the inhibition was 14.9% (inactive).
COc1ccc(/C=N/NC(=O)CSc2ccccn2)cc1OC was tested, and the inhibition was 10.6% (inactive).
With CCCOc1ccc(/C=N/NC(=O)CSc2ccccn2)cc1OC the inhibition was 3.28% (inactive).
With CCN(C(=O)CN1C(=S)NC(C)(C)CC1C)c1ccc(C)c(C)c1 (stereo unspecified) the inhibition was 6.37% (inactive).
In the case of O=C(CSc1nnc(NC(=O)c2c(F)cccc2F)s1)Nc1ccccc1F, the inhibition was 11.2% (inactive).
CCCOc1ccccc1N1C(=O)CC(N(O)c2ccccc2)C1=O (stereo unspecified) was tested, and the inhibition was 20.6% (inactive).
For CCNc1nc(NCC)nc(NC(N)=S)n1, the inhibition was 1.3% (inactive).
In the case of Cc1cc(C)c2nncn2n1, the inhibition was 11.8% (inactive).
For O=C(O)Cc1c[nH]c2ccccc12, the inhibition was 10.4% (inactive).
NC(=O)Cc1c[nH]c2cccc(O)c12 was tested, and the inhibition was 30.1% (inactive).
With CCOC(=O)c1ccc2c(c1)C1C=CCC1C(C(=O)OCC)N2 (stereo unspecified) the inhibition was 12.4% (inactive).
For CCOC(=O)C1Nc2ccc(C)cc2C2C=CCC12 (stereo unspecified), the inhibition was 8.94% (inactive).
For Cc1ccc2c(c1)C1C=CCC1C(C(=O)NCCCN1CCOCC1)N2 (stereo unspecified), the inhibition was 12.6% (inactive).
CCOC(=O)C1Nc2ccc(OC(F)(F)F)cc2C2C=CCC12 (stereo unspecified) was tested, and the inhibition was 19.1% (inactive).
In the case of O=C(O)C1Nc2c(Cl)cc(Cl)c(Cl)c2C2C=CCC12 (stereo unspecified), the inhibition was 31% (inactive).
O=C(NC1CC1)C1Nc2ccc(OC(F)(F)F)cc2C2C=CCC12 (stereo unspecified) was tested, and the inhibition was 6.67% (inactive).
With CCOC(=O)C1Nc2ccc(C(=O)O)cc2C2C=CCC12 (stereo unspecified) the inhibition was 16.5% (inactive).
In the case of Cc1cc(C)c2c(c1)NC(c1cc3c(cc1Br)OCO3)C1CC=CC21 (stereo unspecified), the inhibition was 9.15% (inactive).
O=S(=O)(Nc1cccc(-c2ccc(N3CCCCCC3)nn2)c1)c1ccc(C(F)(F)F)cc1 was tested, and the inhibition was 2.18% (inactive).
For C#CCOCCOCCOCCNc1nc(N2CCN(C(=O)Cn3cc(CCCCN)nn3)CC2)nc(N2CCN(C(=O)[C@H](C(C)C)n3cc(CCO)nn3)CC2)n1, the inhibition was 9.84% (inactive).
CC1=C(C(=O)NCc2ccccc2)C(c2cccnc2)n2ncnc2N1 (stereo unspecified) was tested, and the inhibition was 0.75% (inactive).
For Cc1cc(=O)[nH]c(SCc2ccccc2)n1, the inhibition was -3.07% (inactive).
For CCN(c1ccccc1)S(=O)(=O)c1ccc2ccccc2c1, the inhibition was 1.9% (inactive).
With COc1cccc(OC)c1C(=O)Nc1ccc([N+](=O)[O-])cn1 the inhibition was 8.19% (inactive).
O=C(OC1CCCCC1)c1ccc2c(c1)C1C=CCC1C(C(=O)O)N2 (stereo unspecified) was tested, and the inhibition was 33.8% (inactive).
With CC(=O)c1ccc2c(c1)C1C=CCC1C(c1ccncc1)N2 (stereo unspecified) the inhibition was 7.95% (inactive).
In the case of COc1cc(SC)ccc1C(=O)N1CCN(c2ccccc2OC)CC1, the inhibition was 2.01% (inactive).
In the case of COc1cc(SC)ccc1C(=O)N1CCN(Cc2ccc3c(c2)OCO3)CC1, the inhibition was 18.1% (inactive).
For COc1cc(Cl)ccc1NC(=O)COc1ccccc1C(=O)NN, the inhibition was 6.94% (inactive).
With COc1ccc(N2CCN(C(=O)c3ccc(SC)cc3OC)CC2)cc1 the inhibition was 18.7% (inactive).
With COc1ccccc1NC(=O)COC(=O)c1ccccc1C(=O)N1CCN(c2ccccc2)CC1 the inhibition was 6.53% (inactive).
COc1cc(SC)ccc1C(=O)N1CCN(c2ccccc2)CC1 was tested, and the inhibition was 2.66% (inactive).
Cc1ncc([N+](=O)[O-])n1Cc1ccc(Br)cc1 was tested, and the inhibition was 7.03% (inactive).
In the case of CCc1cccc(C)c1NC(=O)CN(C)Cc1ccc(Br)cc1, the inhibition was 9.47% (inactive).
With O=C(NCc1ccco1)C1CC(c2ccc(F)cc2)=NO1 (stereo unspecified) the inhibition was 6.38% (inactive).
In the case of N#C/C(=C\c1c[nH]c2ccccc12)C(N)=O, the inhibition was 5.89% (inactive).
With COC(=O)/C(C#N)=C\c1c(OC)[nH]c2ccccc12 the inhibition was 8.82% (inactive).
In the case of O=C(CN(c1ccccc1F)S(=O)(=O)c1ccccc1)Nc1ccccc1C(=O)N1CCOCC1, the inhibition was 11.3% (inactive).
With Cc1cccc(NC(=O)c2ccc(N3CCOCC3)c([N+](=O)[O-])c2)n1 the inhibition was -1.72% (inactive).
For O=C(CNC(=O)c1cccc(F)c1)N/N=C/c1cccnc1, the inhibition was 20.9% (inactive).
C=C(C)CSc1nc2c(cc1C#N)CCC2 was tested, and the inhibition was 7.26% (inactive).
For CCn1c(COc2ccc(C)cc2)nc2ccccc21, the inhibition was 3.75% (inactive).
In the case of Cc1ccc(-c2nc(N)s[n+]2-c2ccccc2)cc1, the inhibition was 13.6% (inactive).
For Cc1ccc(-c2nc3ccccc3nc2-c2ccccc2)cc1, the inhibition was 0.76% (inactive).
With O=C1C(Cl)=C(N2CCCCC2)C(=O)N1Cc1ccccc1 the inhibition was 0.56% (inactive).
For Cc1ccc(C(=O)N/C(=C\c2sccc2C)C(=O)NCc2ccco2)cc1, the inhibition was 7.34% (inactive).
For CC1=NOC(=O)/C1=C\c1ccc(-c2ccc(Cl)cc2Cl)o1, the inhibition was 16.7% (inactive).
With Cc1ccc(/C=C2\C(=O)ON=C2c2ccccc2)o1 the inhibition was -2.84% (inactive).
For COc1ccc(-c2ccc(/C=C3\C(=O)N(c4ccccc4)N=C3c3ccccc3)o2)c([N+](=O)[O-])c1, the inhibition was 2.08% (inactive).
Cc1ccc(C2=NOC(=O)/C2=C\c2ccccc2)cc1 was tested, and the inhibition was 59.5% (inactive).
For O=C1/C(=C\c2ccc(-c3ccccc3[N+](=O)[O-])o2)C(c2ccccc2)=NN1c1ccccc1, the inhibition was -3.41% (inactive).
With O=C(O)/C(=C\c1ccc(-c2ccccc2[N+](=O)[O-])o1)c1ccccc1 the inhibition was 10.1% (inactive).
With O=C1COc2ccc(C(=O)COC(=O)c3sc4ccccc4c3Cl)cc2N1 the inhibition was 7.71% (inactive).
With CCOc1ccc(CN(C)CC(=O)Nc2ccc(N3CCOCC3)cc2)cc1OC the inhibition was 6.36% (inactive).
With CC(NC(=O)c1ccccc1F)c1ccccc1 (stereo unspecified) the inhibition was 3.89% (inactive).
With O=C(NCCNC1CCN(Cc2ccccc2)CC1)c1cccs1 the inhibition was 5.49% (inactive).
With O=C1CCCC(=O)C1CS(=O)(=O)c1ccccc1 the inhibition was 14.9% (inactive).
For CCOC(=O)N1CCC(=NNc2nc3ccccc3s2)CC1, the inhibition was 8.66% (inactive).
CC1(C)C(=O)Nc2ccccc2N1C(=O)COC(=O)c1ccc(Cl)c(S(=O)(=O)NCc2ccccc2)c1 was tested, and the inhibition was 6.69% (inactive).
For O=C(Nc1ccccc1F)c1ccccc1C(=O)Nc1ccccc1F, the inhibition was 14.6% (inactive).
For CCCCn1c(N)c(N(CCC(C)C)C(=O)CC2CCCC2)c(=O)[nH]c1=O, the inhibition was 19.1% (inactive).
COc1ccc(CC(=O)NN2C(=O)c3ccccc3C2=O)cc1 was tested, and the inhibition was 10.8% (inactive).
For COc1ccc2[nH]cc(CCNC(C)=O)c2c1, the inhibition was -0.22% (inactive).
In the case of O=C1c2ccccc2C(=O)N1CCCc1c[nH]c2ccc(Cl)cc12, the inhibition was 8.17% (inactive).
With O=C1c2ccccc2C(=O)N1CCc1c[nH]c2ccccc12 the inhibition was 14.9% (inactive).
In the case of N[C@@H](Cc1c[nH]c2ccc(O)cc12)C(=O)O, the inhibition was 20.5% (inactive).
O=C(O)Cc1c[nH]c2ccc(O)cc12 was tested, and the inhibition was 29.6% (inactive).
For CC(=O)NCCc1c[nH]c2ccc(OCc3ccccc3)cc12, the inhibition was 17% (inactive).
In the case of COc1ccccc1CCN1CCCC(CN(C)C(=O)c2ccc3nc[nH]c3c2)C1 (stereo unspecified), the inhibition was 6.91% (inactive).
In the case of Cc1ccc(C)c(S(=O)(=O)N2CCCOC2CNC(=O)C(=O)NCCCn2ccnc2)c1 (stereo unspecified), the inhibition was 7.3% (inactive).
In the case of Cc1[nH][nH]c(=O)c1C=NCc1cccc(C(F)(F)F)c1, the inhibition was 8.38% (inactive).
In the case of CC(=N)c1c(O)c2ccccc2oc1=O, the inhibition was 20.4% (inactive).
